Measured values reported in PubChem BioAssay (NCATS).
Results filed as inconclusive are left out. Activity calls are given as the source filed them. Calls follow the shape of the dose curve; as a rule, active = well fitted curve in the direction sought with a large enough effect; inconclusive = small, poorly fitted or top-dose-only effect, or another doubt; inactive = no such curve, though single readings can be large; an effect the other way counts as inactive or inconclusive. Where a SMILES comes first, the peptide text is derived from it. [ ]: non-standard residue; d: D form. ξ: configuration not given here. ξLac(3-iPr) = CC(C)CC(O)C(=O)O; NMeV = CN[CH](C(=O)O)C(C)C; βAla = NCCC(=O)O

Legend:
HEK293 = assay: Cytotoxic Profiling of Annotated Libraries Using Quantitative High-Throughput Screening (AID 1296008); conditions: Five cell lines viability, CellTiter-Glo ATP luminescence, 48-72 h; max response: active compounds read low; also: nearly all actives have a fitted effect of over 60% in size
Method in brief: (§1)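 Cytotoxicity was measured as CellTiter-Glo ATP luminescence, read after 10 min at room temperature. Compound treatment of the cells lasted 48 or 72 hr at 37 degrees Celsius in a qHTS format.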

KB-3-1 = assay: as above; conditions: Five cell lines viability, CellTiter-Glo ATP luminescence, 48-72 h; max response: active compounds read low
Method in brief: as §1

NIH3T3 = assay: as above; conditions: Five cell lines viability, CellTiter-Glo ATP luminescence, 48-72 h; max response: active compounds read low
Method in brief: as §1

C33A = assay: Primary qHTS to identify gynecologic anti-cancer compounds using libraries of approved drugs and bioactive compounds (AID 1345084); conditions: Gynecologic cancer cell panel viability, ATPlite luminescence, 48 h; series mostly up to 57.5 µM; also: nearly all actives have a fitted effect of over 55% in size
Method in brief: (§2)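 Five-concentration response, 48 h; readout is ATP-driven luciferase luminescence.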

CAOV3 = assay: as above; conditions: Gynecologic cancer cell panel viability, ATPlite luminescence, 48 h; series mostly up to 57.5 µM
Method in brief: as §2

CASKI = assay: as above; conditions: Gynecologic cancer cell panel viability, ATPlite luminescence, 48 h; series mostly up to 57.5 µM
Method in brief: as §2

Es-2 = assay: as above; conditions: Gynecologic cancer cell panel viability, ATPlite luminescence, 48 h; series mostly up to 57.5 µM
Method in brief: as §2

HeLa = assay: as above; conditions: Gynecologic cancer cell panel viability, ATPlite luminescence, 48 h; series mostly up to 57.5 µM
Method in brief: as §2

Hek293T = assay: as above; conditions: Gynecologic cancer cell panel viability, ATPlite luminescence, 48 h, control line for the selectivity index; series mostly up to 57.5 µM
Method in brief: as §2

JEG-3 = assay: as above; conditions: Gynecologic cancer cell panel viability, ATPlite luminescence, 48 h; series mostly up to 57.5 µM
Method in brief: as §2
% is scaled to controls: 0 for no effect and ±100 for the full control effect; potency is read from the fitted curve at half-maximal effect.

COc1cc(Br)c(S(=O)(=O)Nc2ccc(C(F)(F)F)c(O[C@@H]3CCN(C)C3)c2)cc1OC
inactive: max response (HEK293) -36.5% | max response (KB-3-1) -11.3% | max response (NIH3T3) -2.88% | Potency (C33A) | Potency (CAOV3) | Potency (CASKI) | Potency (Es-2) | Potency (HeLa) | Potency (Hek293T) | Potency (JEG-3)

CC1=CC(=O)[C@H]2C(C)(C)CCC[C@]2(C)[C@@]1(O)CO
inactive: max response (HEK293) -15.2% | max response (KB-3-1) 7.19% | max response (NIH3T3) 3.55% | Potency (C33A) | Potency (CAOV3) | Potency (CASKI) | Potency (Es-2) | Potency (HeLa) | Potency (Hek293T) | Potency (JEG-3)

CCOCCn1nc(CC)c2nc(N3CCC(C(=O)O)CC3)nc(Nc3cc(C)ccn3)c21
inactive: max response (HEK293) -20% | max response (KB-3-1) -10.2% | max response (NIH3T3) 3.17% | Potency (C33A) | Potency (CAOV3) | Potency (CASKI) | Potency (Es-2) | Potency (HeLa) | Potency (Hek293T) | Potency (JEG-3)

CCC(C)C(=O)O[C@H]1CCC=C2C=C[C@H](C)[C@H](CC[C@@H](O)C[C@@H](O)CC(=O)O)[C@H]21 (stereo not given in full)
inactive: max response (HEK293) 0.832% | max response (KB-3-1) 7.29% | max response (NIH3T3) -16.9% | Potency (C33A) | Potency (CAOV3) | Potency (CASKI) | Potency (Es-2) | Potency (HeLa) | Potency (Hek293T) | Potency (JEG-3)

C[C@@H]1O[C@@H](O[C@H]2[C@H](O[C@H]3[C@H](O[C@H]4CC[C@@]5(C)C(CC[C@]6(C)C5CC=C5[C@@H]7CC(C)(C)C[C@@H](O)[C@]7(C)CC[C@]56C)[C@@]4(C)CO)O[C@H](C(=O)O)[C@@H](O)[C@@H]3O)OC[C@H](O)[C@@H]2O)[C@H](O)[C@H](O)[C@H]1O (stereo not given in full)
inactive: max response (HEK293) -4.78% | max response (KB-3-1) -1.37% | max response (NIH3T3) -4.51% | activity change, negative = cytotoxicity (C33A) -0.169% [at 11.6 µM] | activity change, negative = cytotoxicity (CAOV3) 0% [at 11.6 µM] | activity change, negative = cytotoxicity (CASKI) -2.47% [at 11.6 µM] | activity change, negative = cytotoxicity (Es-2) 1.77% [at 11.6 µM] | activity change, negative = cytotoxicity (HeLa) 0% [at 11.6 µM] | activity change, negative = cytotoxicity (Hek293T) -7.13% [at 11.6 µM] | activity change, negative = cytotoxicity (JEG-3) -0.873% [at 11.6 µM]

COc1ccc(C2COc3cc(O)ccc3C2)c(O)c1 (stereo not given)
inactive: max response (HEK293) -0.71% | max response (KB-3-1) -10.5% | max response (NIH3T3) 4.68% | Potency (C33A) | Potency (CAOV3) | Potency (CASKI) | Potency (Es-2) | Potency (HeLa) | Potency (Hek293T) | Potency (JEG-3)

C=C1CC23CC1CCC2C12OC(=O)C(C)(CCC1O)C2C3C(=O)O (stereo not given)
inactive: max response (HEK293) 2.62% | outcome (KB-3-1) | max response (NIH3T3) 3.76% | Potency (C33A) | Potency (CAOV3) | Potency (CASKI) | Potency (Es-2) | Potency (HeLa) | Potency (Hek293T) | Potency (JEG-3)

COc1cc(N)c(Cl)cc1C(=O)NC[C@@H]1CCN2CCC[C@@H]12
inactive: max response (HEK293) -3.94% | max response (KB-3-1) -4.24% | max response (NIH3T3) -6% | Potency (C33A) | Potency (CAOV3) | Potency (CASKI) | Potency (Es-2) | Potency (HeLa) | Potency (Hek293T) | Potency (JEG-3)

Nc1ncnc2c([C@@H]3N[C@H](CO)[C@@H](O)[C@H]3O)c[nH]c12
inactive: max response (HEK293) 1.17% | max response (KB-3-1) 5.62% | max response (NIH3T3) -4.07% | Potency (C33A) | Potency (CAOV3) | Potency (CASKI) | Potency (Es-2) | Potency (HeLa) | Potency (Hek293T) | Potency (JEG-3)

Nc1nc2c(c(=O)[nH]1)C[C@@H](CCc1ccc(C(=O)N[C@@H](CCC(=O)O)C(=O)O)cc1)CN2
inactive: Potency (CAOV3)
active: Potency (HEK293) 206 nM | Potency (KB-3-1) 58 nM | Potency (NIH3T3) 103 nM | Potency (C33A) 631 nM | Potency (CASKI) 282 nM | Potency (Es-2) 282 nM | Potency (HeLa) 282 nM | Potency (Hek293T) 316 nM | Potency (JEG-3) 10000 nM

CC(C)CC1OC(=O)C2CCCN2C(=O)CCNC(=O)C(Cc2ccccc2)NC(=O)C(C(C)C)N(C)C(=O)C(C(C)C)N(C)C1=O (stereo not given) (cyclo([ξLac(3-iPr)][NMeV][NMeV]F[βAla]P); configuration not given here)
inactive: max response (HEK293) 4% | max response (KB-3-1) 3.73% | max response (NIH3T3) 0.588% | Potency (C33A) | Potency (CAOV3) | Potency (CASKI) | Potency (Es-2) | Potency (HeLa) | Potency (Hek293T) | Potency (JEG-3)

CC1(C)CCC2(C(=O)OC3OC(CO)C(O)C(O)C3O)CCC3(C)C(=CCC4C5(C)CCC(O)C(C)(C(=O)O)C5CCC43C)C2C1O (stereo not given)
inactive: max response (HEK293) 4.09% | max response (KB-3-1) 1.65% | max response (NIH3T3) 0.934% | Potency (C33A) | Potency (CAOV3) | Potency (CASKI) | Potency (Es-2) | Potency (HeLa) | Potency (Hek293T) | Potency (JEG-3)

CC(C)=CCC[C@](C)(O[C@@H]1O[C@H](CO)[C@@H](O)[C@H](O)[C@H]1O)[C@H]1CC[C@]2(C)[C@@H]1[C@H](O)CC1[C@@]3(C)CC[C@H](O)C(C)(C)C3[C@@H](O[C@@H]3O[C@H](CO)[C@@H](O)[C@H](O)[C@H]3O[C@@H]3OC[C@@H](O)[C@H](O)[C@H]3O)C[C@]12C (stereo not given in full)
inactive: max response (HEK293) -0.716% | max response (KB-3-1) -9.18% | max response (NIH3T3) -2.19% | activity change, negative = cytotoxicity (C33A) -5.13% [at 11.6 µM] | activity change, negative = cytotoxicity (CAOV3) 0.415% [at 11.6 µM] | activity change, negative = cytotoxicity (CASKI) -3.01% [at 11.6 µM] | activity change, negative = cytotoxicity (Es-2) 3.44% [at 11.6 µM] | activity change, negative = cytotoxicity (HeLa) 9.51% [at 11.6 µM] | activity change, negative = cytotoxicity (Hek293T) -2.61% [at 11.6 µM] | activity change, negative = cytotoxicity (JEG-3) -16.8% [at 11.6 µM]
